FLuc counter: inhibits or activates purified firefly luciferase, miR-21 counter-screen. purified FLuc, Km substrates, luminescence inhibition. AID 588342. P08659. 360,000 tested, 6.9% active. Potency, µM (doses to about 57.5 µM), most hits filed as inhibitors; note: nearly all actives have a fitted effect of over 55% in size
Target sequence (P08659 whole entry, looked up): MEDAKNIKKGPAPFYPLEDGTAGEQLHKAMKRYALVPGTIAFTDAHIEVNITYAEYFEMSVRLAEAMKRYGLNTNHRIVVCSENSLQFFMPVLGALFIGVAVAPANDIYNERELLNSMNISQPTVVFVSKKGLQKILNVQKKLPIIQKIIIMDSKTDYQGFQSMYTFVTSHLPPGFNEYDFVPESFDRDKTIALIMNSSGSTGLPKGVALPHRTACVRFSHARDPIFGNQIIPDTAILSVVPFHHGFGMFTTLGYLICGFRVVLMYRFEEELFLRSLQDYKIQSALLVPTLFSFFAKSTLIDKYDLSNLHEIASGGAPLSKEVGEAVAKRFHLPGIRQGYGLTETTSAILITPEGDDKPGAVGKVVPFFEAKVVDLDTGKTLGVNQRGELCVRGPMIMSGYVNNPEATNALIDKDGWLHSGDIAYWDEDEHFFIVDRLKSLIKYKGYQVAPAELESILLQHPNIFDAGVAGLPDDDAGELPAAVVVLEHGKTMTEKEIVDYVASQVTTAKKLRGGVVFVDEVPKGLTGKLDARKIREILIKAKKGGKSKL
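Purified P. pyralis luciferase (10nM final) with 10uM D-luciferin and 10uM ATP (Km levels) in 50mM Tris acetate pH 7.5, 10mM Mg acetate, 0.01% Tween-20, 0.05% BSA; qHTS 6-point titration, ~60 µM downward; luminescence read.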
NPC1 promoter act: NPC1 promoter activation; 320,000 tested, 2.4% active; Huh7 NPC1 promoter luciferase reporter, 24 h; Potency, µM (doses to about 9.22 µM), actives largely listed as activators; note: nearly all actives have a fitted effect of over 60% in size
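In 1536-well qHTS, Huh7 cells harboring an NPC1 promoter–luciferase construct received compound for 24 h; activation was quantified by luminescence following luciferase reagent addition.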
SMN2 splice enh: enhancers of SMN2 splice variant expression | HEK293 SMN2-luciferase splicing reporter, luminescence, 30-36 h | Potency, µM (top dose mostly 46.1 µM), hits mostly activators | 210,000 tested, 2.8% active | AID 1458; note: nearly all actives have a fitted effect of over 55% in size
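HEK293 cells carry an SMN2 minigene-luciferase reporter in which exon 7 inclusion puts luciferase in frame. Cells were seeded at 2000 cells/well, attached for 10-12 hours, then exposed to compounds for 30-36 hours at 37C before ONE-Glo luminescence.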
ELG1 genotox: induces genotoxicity in HEK293T cells with luciferase-tagged ELG1. HEK293T ELG1-luciferase reporter, luminescence, 16 h. 330,000 tested, 1.3% active. AID 504466. Potency, µM (highest dose often 46 µM), most hits filed as activators; note: nearly all actives have a fitted effect of over 60% in size
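Quantitative HTS format in 1536-well plates. HEK293T ELG1-luciferase reporter cells receive test compound and are incubated 16 hr at 37 °C, 5% CO2; ONE-Glo added, 30 min room temperature, then luminescence read.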
Rab9 promoter act: Rab9 promoter activation; Huh7 Rab9 promoter-luciferase reporter, luminescence, 24 h; Potency, µM (doses to about 9.22 µM), most hits filed as activators; 320,000 tested, 2.8% active; AID 485297; note: nearly all actives have a fitted effect of over 60% in size
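Luminescence from Amplite-detected luciferase (10 minutes, ambient) reports Rab9 promoter activation. Before that, stable Rab9-luciferase Huh7 cells (1500/well, reduced-serum OP-MEM I plus 10% FBS) were exposed to compound for 24 hours at 37C.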
Luc counter: counter-screen: inhibitors of Kinase-Glo firefly luciferase; Q27757; Kinase-Glo luciferase, ATP luminescence, 8 min; Potency, µM (titrated, usually from 38.3 µM), most hits filed as inhibitors; 200,000 tested, 0.28% active; note: nearly all actives have a fitted effect of over 60% in size
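Inhibition of Kinase-Glo luciferase light generation was assessed at 10 uM ATP in pH 7.2 imidazole buffer, with luminescence measured after eight minutes at ambient temperature.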
Numbers stand for hits; . = inactive; ? = inconclusive; / = no result given; [ ] = remark or other dose. In the library only some 7.5% were active in any assay of this set; here they are far more common. Calls come from the whole dose curve; as a rule, active = well fitted curve in the direction sought with a large enough effect; inconclusive = small, poorly fitted or top-dose-only effect, or another doubt; inactive = no such curve, though single readings can be large; an effect the other way counts as inactive or inconclusive.

SMILES	FLuc counter	NPC1 promoter act	SMN2 splice enh	ELG1 genotox	Rab9 promoter act	Luc counter
CCN(CC)S(=O)(=O)c1cc(C(=O)Nc2ccccc2[N+](=O)[O-])ccc1Cl	9.5µM	?	.[1.84 µM]	?	?	.
CCc1ccc(-c2cc(C(=O)N/N=C/c3c[nH]c4ccccc34)[nH]n2)cc1	4.3µM	.	.	.	.	.
O=C(/C=C/c1ccccc1Cl)Nc1cccc(S(=O)(=O)NC2=NCCCCC2)c1	1.2µM	?	14µM	.	?	.
COc1cccc(C(=O)NCCSc2ccc(F)cc2)c1	19µM	?	13µM	.	?	.
CN(C)C(=O)c1ccc(NC(=O)c2cncc(Br)c2)cc1	?	.	?	.	.	.
COc1ccc(-c2nc(C#N)c(NCCc3ccccc3)o2)cc1OC	6.75µM	?	15.8µM	8.2µM	?	.
COc1ccc(NC(=O)CSc2nc(O)c(C/C=C/c3ccccc3)c(=O)[nH]2)cc1	5.4µM	/	.	/	/	/
COc1ccc(C(=O)COC(=O)c2ccc(NC(=O)c3ccccc3)cc2)cc1	.	.	.	.	.	.
COc1ccc(N/N=C(\C#N)C(=N)N2CCCCC2)cc1	4.78µM	2µM	/	?	2.51µM	/
COC(=O)c1cccnc1Oc1ccccc1	.	.	/	.	.	/
Cc1cc(OI)c(C(C)C)cc1-c1cc(C(C)C)c(OI)cc1C	/	/	/	/	/	.
COC(=O)/C=C/c1ccc(OC(=O)OC)c(OC(=O)OC)c1	.	.	14µM	.	.	.
CC(C)c1ccc(NC(=O)c2cccnc2)cc1	16.9µM	?	?	20.6µM	3.98µM	.
O=C(COc1ccc(F)cc1)Nc1ccc2c(c1)OCCO2	5.4µM	2.8µM	/	?	4µM	/
CCOc1ccc(S(=O)(=O)N(CC(=O)NCCSCc2ccccc2)c2ccccc2)cc1	.	/	.	/	/	/
Oc1ccccc1OCc1nc2ccccc2s1	5.4µM	.	32µM	8.2µM	.	.
CCCCOC(=O)Sc1nc2ccccc2o1	15µM	.	.	.	.	.
CC(C)(C)c1ccc(C(CC(=O)O)NC(=O)Cc2ccccc2)cc1 (stereo not drawn)	.	.	/	.	.	/
Cn1nc(-c2ccc(N3CCOCC3)c(NS(=O)(=O)c3ccccc3)c2)c2ccccc2c1=O	.	.	?	13µM	.	.
CC(=O)n1nc(-c2ccccc2)nc1NCc1ccc(N(C)C)cc1	.	.	?	?	?	.
O=C(c1cccs1)c1coc2ccc(O)c(CN3CCOCC3)c12	.	.	.	.	.	.
COc1cccc(OC)c1C1=CC(=O)C[C@H](c2ccc3c(c2)OCO3)C1	.	.	/	.	.	/
COc1ncc2nc(CCc3ccccc3)c(=O)n(C)c2n1	/	/	14µM	/	/	.
O=C(Nc1ccc2oc(-c3ccccc3)nc2c1)c1cccnc1	?	?	.	.	?	.
COc1ccc2[nH]c3nc(SC(C)C)nnc3c2c1	0.338µM	0.708µM	?	.	0.794µM	.
SMILES	FLuc counter	NPC1 promoter act	SMN2 splice enh	ELG1 genotox	Rab9 promoter act	Luc counter
Cc1cc(OCC(=O)Nc2ccncc2)ccc1Cl	?	.	/	.	.	/
COCCCNc1ncnc2sc3c(c12)CCC(C)C3 (stereo not drawn)	?	.	.	.	.	.
COc1ccccc1NC(=O)COC(=O)C12CC3CC(CC(Cl)(C3)C1)C2	15µM	.	.	.	.	.
CCCc1cc(C(=O)Nc2ccc(C)cc2)no1	3.38µM	?	.	?	4.47µM	.
CCOc1ccc(NC(=O)C(C)C(Cc2ccc(C)cc2)C(=O)O)cc1 (stereo not drawn)	.	.	/	.	.	/
CCNC(=S)NNC(=O)c1csc2c1CCC(C)C2 (stereo not drawn)	.	.	.	.	.	.
Cn1c(CNC(=O)c2ccc3c(c2)OCO3)nnc1SCC(=O)Nc1ccc(F)cc1F	?	.	/	.	.	/
CC(C)Oc1ccc(C(=O)Nc2ccc(-c3nc4ccccc4s3)cc2)cc1	.	/	/	/	/	/
COC(=O)Cn1c(=NC(=O)c2ccc(Cl)s2)sc2cc(C)ccc21	0.135µM	?	3.98µM	?	?	.
O=C(Nc1cccc(O)c1)c1noc2c1CCc1ccccc1-2	0.48µM	?	?	1.2µM	?	14µM
COc1cccc(C(=O)Nc2cccc(-c3ccc(N4CCOCC4)nn3)c2)c1OC	0.38µM	3.5µM	/	.	1.1µM	/
O=C1NC2(CCCCC2)C(=O)N1/N=C/c1ccc(O)cc1O	17µM	.	.	.	.	.
Cc1nnc(NC(=O)C2CCN(S(=O)(=O)c3ccc(F)c(Cl)c3)CC2)o1	?	.	/	.	.	/
COc1ccc(N2CC(c3nc(-c4ccccc4C)no3)CC2=O)cc1Cl (stereo not drawn)	.	/	/	/	/	/
